esBAF inh – Bmi1 luciferase reporter increase in mESCs, primary screen, esBAF inhibitor project, mouse ES cells, Bmi1 luciferase knock-in, single point; 24 h; 100% = twice the neutral-well signal; reporter increase, % at 12.5 µM; 350,000 tested, 2% active; in the data active means activation above about 40%; inconclusive means no clear call, values can overlap the other calls;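 further: 0% = median of the plate's neutral control wells and 100% = double that signal; a rise in the Bmi1 reporter signal indicates esBAF inhibition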
MITF TRPM1 HTS – activators of MITF-driven TRPM1 promoter reporter, primary screen, cell-based, SK-MEL-5, luciferase, single point | SK-MEL-5 TRPM1-promoter luciferase, 24 h; % of positive control, neutral wells = 0 | AID 588334, 2011 | activation, % at 12.5 µM | 300,000 tested, 0.75% active;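 active means mean activation of at least 80% with every replicate also reaching 80%; inconclusive means mean reaches 80% but some replicate falls short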;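 further: 0% = neutral control wells and 100% = parthenolide positive control wells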
HSF1 activator – HSF-1 activators, primary screen, NIH3T3-HGL cells, MG132 stress, luminescence, single point | NIH3T3-HGL HSF-1 luciferase reporter, 8 h; 100% = twice DMSO control signal | activation, % at 9 µM | 300,000 tested, 1.7% active | AID 504408, 2011;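 active means mean replicate activation of at least 50% with a set share of replicates each reaching 50%; inconclusive means only one of those two conditions met; inactive means mean below 50% and too few replicates reaching it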;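 further: 0% = median of the neutral control wells and 100% = twice that signal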
SMARCA2 activ – SMARCA2 (BRM) function activators, primary screen, cell-based, luminescence, high throughput | MG213 cells, MMTV-luciferase reporter, dexamethasone, overnight | activation, % at 9.1 µM | 370,000 tested, 1% active; in the data active means activation above about 7.8%;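 further: 0% = vehicle wells and 100% = reference activator wells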
HSF1 inh – HSF1 inhibitors in luciferase reporter cells, primary screen, cell-based, NIH3T3, luminescence. NIH3T3-HGL HSE-luciferase, MG132-induced, luminescence 8 h; stronger effect = lower value. activity change, negative = inhibition, % at 7.5 µM (by protocol). 300,000 tested, 0.77% active. AID 2098, 2009;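 active means more than half of replicate wells show activity change below -50%, luminescence cut by over half; inconclusive means some wells, but at most half, below -50%; inactive means no replicate well below -50%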;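 further: luciferase reports HSF-1 transcriptional activity via heat shock element; 0% = median of DMSO wells and -100% = zero luminescence signal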
Wnt act – Wnt/beta-catenin pathway activators, primary screen, cell-based, plate reader, single point. Wnt/beta-catenin reporter cell assay, activator. activation, % at 9.35 µM. 300,000 tested, 1.2% active; in the data active means activation above about 30%, passing the limit was not always enough; inconclusive means no clear call, values can overlap the other calls;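 further: 0% = neutral control wells and 100% = positive control wells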
Ring1 derepress – Ring1 mRNA increase in mouse ESCs, confirmation, esBAF inhibitor project, cell-based, mouse ESC, RT-qPCR, cherry-pick | fold change at 33 µM | 550 tested, under 10 active | AID 743176, 2013 | shares compounds with esBAF inh | mouse ESC E14, Ring1 mRNA RT-qPCR fold change;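 active means Ring1 gene expression raised more than 2-fold over untreated cells in both replicates at either tested dose; inconclusive means only one replicate above 2-fold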;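 further: Ring1 transcript normalised to actin housekeeping signal by TaqMan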
Fgf4 repress – Fgf4 mRNA decrease in mouse ESCs, confirmation, esBAF inhibitor project, cell-based, mouse ESC, RT-qPCR, cherry-pick | mouse ESC E14, Fgf4 mRNA qPCR fold change; stronger effect = lower value | shares compounds with esBAF inh | Fgf4 expression fold change at 33 µM | 550 tested, 4% active;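 active means Fgf4 expression under 0.8 fold of control in both repeat measurements at one or both tested doses; inconclusive means under 0.8 fold in just a single repeat measurement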;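 further: Fgf4 transcript normalised to actin in duplex TaqMan qPCR; cells exposed to compound for 24 h before lysis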
Bmi1 derepress – esBAF inhibition via Bmi1 de-repression, confirmation, cell-based, RT-qPCR, mouse ESC, single point, cherry-pick; mouse ESE14 ES cells, Bmi1 mRNA qPCR fold; stronger effect = higher value; shares compounds with esBAF inh; fold change at 33 µM; 550 tested, under 10 active;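 active means Bmi1 expression fold change above 6 at either tested concentration, seen in replicate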
A549 tox SP – A549 cell cytotoxicity, cytotoxicity control, plate reader, single point, cherry-pick | AID 743188, 2013 | 550 tested, under 10 active | shares compounds with esBAF inh | cell viability change % (negative = cytotoxic), % at 25 µM, hits read low; call rule not given here
HepG2 tox SP – HepG2 cell cytotoxicity, cytotoxicity control, plate reader, single point, cherry-pick; shares compounds with esBAF inh; stronger effect = lower value; activity change, negative = inhibition, % at 25 µM; 550 tested, 4% active; in the data active means activity change below about -50%
HEK293 tox SP – HEK293 cell cytotoxicity, cytotoxicity control, plate reader, single point, cherry-pick; activity change, negative = inhibition, % at 25 µM, hits read low; shares compounds with esBAF inh; 550 tested, 3% active; AID 743190, 2013; in the data active means activity change below about -38%, passing the limit was not always enough
An asterisk follows results filed as active; ? = inconclusive; · = no result shown. The list is not random: actives were taken first. Their share in the collection is about 4.3%.

SMILES | esBAF inh | MITF TRPM1 HTS | HSF1 activator | SMARCA2 activ | HSF1 inh | Wnt act | Ring1 derepress | Fgf4 repress | Bmi1 derepress | A549 tox SP | HepG2 tox SP | HEK293 tox SP
C/C=C/c1ccc2c(c1)O[C@@H](CN(C)C(=O)C1CC1)[C@H](C)CN([C@H](C)CO)S2(=O)=O | 1 | · | · | · | · | · | · | · | · | · | · | ·
COc1ccc(N2CCN(C(=O)c3ccc(Cn4c(=S)[nH]c5ccc(N6CCOCC6)cc5c4=O)cc3)CC2)cc1 | 68* | 62 | 2 | -2 | 8 | 20 | 0.97 | 0.85 | 1.8 | -10 | -36 | -10
Cc1cc(C)c2cc3c(N)c(C(=O)N4CCc5ccccc5C4)sc3nc2c1 | -7 | -7 | -42 | -3 | -28 | -1 | · | · | · | · | · | ·
CO[C@@H]1CN(C)C(=O)c2cc(NC(=O)Nc3cccc(Cl)c3)ccc2OC[C@H](C)N(C(=O)Nc2c(C)noc2C)C[C@H]1C | -3 | · | · | · | · | · | · | · | · | · | · | ·
C[C@H](CO)N1C[C@H](C)[C@@H](CN(C)C)Oc2cc(-c3ccccc3)ccc2S1(=O)=O | 1 | · | · | · | · | · | · | · | · | · | · | ·
COCCNc1oc(-c2ccc(F)cc2)nc1C#N | 24 | 27 | 11 | 1 | 6 | 6 | · | · | · | · | · | ·
CSc1ccc(C=NNc2ccc(S(=O)(=O)Nc3ccccc3C(=O)O)cc2[N+](=O)[O-])cc1 | -1 | -5 | · | -4 | · | -2 | · | · | · | · | · | ·
COc1ccc(S(=O)(=O)N(C)C[C@H]2Oc3ncc(C#CC4(O)CCCC4)cc3C(=O)N([C@H](C)CO)C[C@@H]2C)cc1 | -10 | · | · | · | · | · | · | · | · | · | · | ·
CNC(=O)C[C@H]1CC[C@@H]2[C@H](COc3ccc(NC(=O)C4CC4)cc3C(=O)N2C)O1 | 7 | · | · | · | · | · | · | · | · | · | · | ·
COc1cccc(/C=N/n2c(N)nc3ccccc32)c1OC | 73* | 90* | · | 3 | · | 27 | 1.6 | 1 | 2.3 | -4 | -13 | -9
CN1C(=O)c2cc(NC(=O)c3cccc(F)c3)ccc2OC[C@H]2O[C@H](CC(=O)O)CC[C@H]21 | -4 | · | · | · | · | · | · | · | · | · | · | ·
COc1ccccc1C(=O)COC(=O)c1ccc(-n2cnnn2)cc1 | 17 | 25 | 16 | -1 | 2 | -2 | · | · | · | · | · | ·
COc1ccccc1C(=O)Oc1ccccc1C(=O)Nc1ccccc1 | 69* | 21 | 20 | 6 | 4 | 27 | 1.2 | 0.95 | 1.4 | -14 | -23 | -16
COc1cccc(NC(=O)c2ccccc2Br)c1 | 57* | · | 28 | 3 | -3 | 4 | 1.3 | 1 | 1.4 | -8 | -23 | -12
CN(C)c1ccc(CN(C(=O)c2cc3ccccc3oc2=O)C2CCS(=O)(=O)C2)cc1 (stereo unspecified) | 70* | 61 | 6 | 5 | 7 | 28 | 1.2 | 1 | 1.2 | -2 | -19 | 0
Brc1ccccc1-c1nnc(-c2cccnc2)o1 | 66* | · | 4 | 1 | 18 | 24 | 1 | 1 | 1.7 | -5 | -29 | -3
CNC(=O)NC(=O)CSc1cccc(C(F)(F)F)c1 | -3 | 3 | 28 | -2 | 5 | 0 | · | · | · | · | · | ·
CN(C)c1ccc(-c2ccc3oc(-c4ccsc4)cc(=O)c3c2)cn1 | 69* | 124* | · | 7 | · | 38* | 1.1 | 0.86 | 1.1 | -22 | 10 | -24
COC(=O)c1ccc2[nH]c(C3(O)CCCCC3)c(C)c2c1 | 72* | 83* | · | 3 | · | ? | 1.1 | 1.1 | 0.97 | 1 | -56* | 6
CC(=O)Nc1ccc(-c2ccnc3c2CC(C)(C(=O)NCc2ccncc2)O3)cc1 (stereo unspecified) | 1 | · | · | 0 | · | -1 | · | · | · | · | · | ·
CCOC(=O)N1CCC(NC(=O)CSCc2nc(-c3ccc(OCC)cc3)oc2C)CC1 | -2 | -4 | 34 | 1 | 20 | 8 | · | · | · | · | · | ·
CCn1c(SCc2ccccc2Cl)nc2ccccc21 | 57* | 40 | 42 | 8 | 33 | -6 | 1.2 | 0.87 | 1.4 | -16 | -13 | -14
CC(=O)N1[C@H](C(=O)NCc2ccccc2Cl)[C@@H](CO)[C@@H]2Cn3c(ccc(-c4cncnc4)c3=O)[C@@H]21 | -4 | · | · | · | · | · | · | · | · | · | · | ·
COc1cccc(CN(C)C(=O)c2ccc(COc3ccc(Cl)cc3)cc2)c1OC | 59* | ? | 55* | 0 | 31 | 11 | 1.2 | 0.86 | 1.8 | -7 | -32 | -1
Cc1ccc2c(CN3CC(C)CC(C)C3)cc(=O)oc2c1C (stereo unspecified) | 15 | · | 11 | 0 | 4 | -1 | · | · | · | · | · | ·
Cc1ccc(-c2nc(NCc3ccco3)n(S(C)(=O)=O)n2)cc1 | 40 | 26 | 6 | 3 | 0 | -21 | · | · | · | · | · | ·
Cn1c(C(=O)N/N=C/c2ccccc2)cc2ccccc21 | 64* | · | 25 | 4 | 19 | -4 | 1.3 | 0.86 | 1.6 | 1 | -28 | 1
CCCC(=O)Nc1ccc2c(c1)C(=O)N(C)[C@@H]1CC[C@@H](CC(=O)NCCc3ccncc3)O[C@H]1CO2 | 0 | · | · | · | · | · | · | · | · | · | · | ·
Cc1ccc2c3c([nH]c2c1C)-c1nonc1CC3 | 55* | 47 | 20 | -2 | 14 | 11 | 1.2 | ? | 1.8 | -3 | -34 | -24
Cc1ccc(-n2nnc(-c3cccnc3)n2)cc1 | 60* | 102* | 30 | 5 | 18 | 22 | 1.2 | 1 | 1.5 | -3 | -10 | 16

Source: PubChem BioAssay
